From PubChem BioAssay AID463173 (ICCB-Longwood Screening Facility, Harvard Medical School, 2010)
Among all 52,000 compounds or so, about 4,300 (8.3%) were called active. Shown is part of a subset that was picked to be rich in actives. Values without a mark were called inactive. Rule as the data show it: active = survival mostly below about 52% (no sharp cut-off); inactive = mostly above about 56%.

tested on: DeltatarO mutant; experiment: S. aureus survival, RN4220 and DeltatarO strains – OD600, teichoic acid synthesis inhibitors, primary screen (AID 463173); conditions: S. aureus RN4220 wild type/DeltatarO growth, OD600, 18 h, active compounds read low, screened at 18.75 µg/mL (by protocol)

SMILES | survival
CCOC(=O)c1c(S(=O)(=O)N2CCN(c3cccc(C(F)(F)F)c3)CC2)c(C)n(C)c1C | 116%
COc1ccc(NC(=O)COc2ccc(-c3nn(C)c(=O)c4ccccc34)cc2)cc1 | 75%
Cc1cc(C(C)(C)C)oc1C(=O)N(CC(=O)NC1CCCC1)c1ccc(F)cc1 | 77%
CC(C)CCN1C(=O)c2ccccc2CC1(C)C(=O)NC1CCC(C)CC1 (stereo unspecified) | 100%
CC(=NCCCn1ccnc1)c1c(C(F)(F)F)[nH]n(-c2nc3ccccc3s2)c1=O | 120%
COc1ccc(C(=O)NC(c2ccccc2Cl)c2cc(Cl)c3cccnc3c2O)cc1 (stereo unspecified) | 92%
COc1ccc(Cl)cc1NS(=O)(=O)c1cc(Br)cc2c1N(C(=O)C1CC1)CC2 | 55% (active)
O=C(NCc1ccco1)c1ccc2c(c1)N(Cc1cccc(Cl)c1)C(=O)c1ccccc1S2(=O)=O | 46% (active)
CC(C)Oc1ccc(CNC(=O)c2sc3ncccc3c2-n2cccc2)cc1 | 46% (active)
Cc1ccc(C)c(NC(=O)CN2C(=O)C3(SCC(=O)N3c3ccc(C)c(C)c3)c3ccccc32)c1 (stereo unspecified) | 80%
Cc1cccc(Cn2c(Cc3ccccc3)nc3ccccc32)c1 | 22% (active)
COc1cc(C(=O)Nc2ccc3oc(-c4ccccc4)nc3c2)cc(OC)c1OC | 51%
CC(C(=O)Nc1ccc(F)c(Cl)c1)N1Cc2ccccc2C1=O (stereo unspecified) | 8% (active)
O=C(Nc1nnc(S(=O)(=O)N2CCCC2)s1)c1ccc(F)cc1 | 111%
COc1ccc(NC(=O)c2ccccc2NC(=O)c2ccco2)cc1 | 74%
COc1ccccc1CN(Cc1ccco1)c1cnc(S(C)(=O)=O)nc1C(=O)Nc1ccccc1Cl | 46% (active)
Cc1ccc2oc(=O)n(CCNC(=O)Nc3ccccc3C)c2c1 | 109%
CC(=O)N1C(Nc2ccc(C)cc2)CCN1c1ccccc1 (stereo unspecified) | 81%
Cc1ccccc1N1CC(c2nc3ccccc3n2CCC2CCCCC2)CC1=O (stereo unspecified) | 16% (active)
Cc1ccc(NC(=O)c2oc3ccc4c(c3c2C)C(=O)CC(C)(C)O4)c(C)c1 | 83%
COc1ccc(CCNC(=O)c2ccc(-n3c(C)cc4c3CCCC4)cc2)cc1OC | 74%
CCOC(=O)c1noc2ncnc(N3CCC(C)CC3)c12 | 75%
COc1ccc(CNc2nc(-c3ccco3)nn2C(=O)CC(C)C)cc1 | 103%
CCc1ccc(NC(=O)CC2C(=O)N(c3ccc(OC)cc3)C(=O)N2Cc2ccc(OC)cc2)cc1 (stereo unspecified) | 100%
CCn1c(CNc2nc(-c3ccccc3)cs2)nnc1SCC(=O)c1ccc(OC)cc1 | 87%
CCOc1ccccc1NC(=O)c1ccc(C(=O)Nc2ccccc2OCC)cc1 | 83%

SMILES | survival
CC(=O)Nc1c(C(=O)Nc2cccc(C)c2)nnn1-c1ccc(C)cc1 | 69% (active)
COc1ccc2c(c1)N(C)/C(=C1/SC(=Nc3ccc(C)cc3)N(C)C1=O)S2 | 102%
O=C(Nc1nnc(S(=O)(=O)N2CCc3ccccc32)s1)c1cccc(Cl)c1 | 1% (active)
CCOc1ccccc1C(=O)N(Cc1ccco1)Cc1ccco1 | 73%
CCCCCNC(=O)c1cc2c(=O)n3ccccc3nc2n1C | 54%
Cc1cccc(C(=O)Nc2c3c(nn2-c2ccc(Cl)cc2)CS(=O)(=O)C3)c1 | 74%
Cc1ccccc1CNCc1c(C(=O)O)c(C)n(Cc2ccc(F)cc2Cl)c1C | 59%
Cc1nn(-c2ccccc2)c2sc(C(=O)Nc3cccc(Cl)c3)cc12 | 2% (active)
CCc1ccc(Nc2cc(C)nc3nc(Cc4ccc(Cl)cc4)nn23)cc1 | 101%
Cc1ccc(C(=O)N2CC(=O)NC(=O)C2)cc1 | 83%
Cc1ccc(C(=O)c2cn(Cc3cccc(Cl)c3)c3nc(C)ccc3c2=O)cc1 | 60% (active)
COCCn1c(SCC(=O)c2c[nH]c3ccccc23)nc2cc(C(=O)NC(C)C)ccc2c1=O | 55%
COc1cccc(N2CCN(C(=O)CCCn3c(=O)[nH]c4ccc(Br)cc4c3=O)CC2)c1 | 53%
COc1ccc(-c2nn(-c3cccc(F)c3)c3c2cnc2cc(OC)c(OC)cc23)cc1 | 67%
CCc1ccc(NC(=O)Cn2c(=O)n(-c3ccccc3)c(=O)c3ccc(C(=O)NCc4ccc5c(c4)OCO5)cc32)cc1 | 112%
COc1cccc(CSc2nc3cc(OC)c(OC)cc3c3nc(CCn4nc(C)cc4C)nn23)c1 | 60% (active)
COc1ccc(CSc2nc3ccncc3n2CC(=O)Nc2cc(C)cc(C)c2)cc1 | 60% (active)
COC(=O)c1c(NC(=O)C2c3ccccc3Oc3ccccc32)sc2c1CCC(C)C2 (stereo unspecified) | 56%
Cc1cccc(NC(=O)Cn2c(=O)n(CCC(=O)N3CCc4ccccc4C3)c(=O)c3ccccc32)c1 | 88%
CN(C)c1ccc(C(=O)Nc2cccc(-c3nc4cccnc4s3)c2)cc1 | 49%
Cc1cc(=O)c2cc(Br)ccc2[nH]1 | 71%
CCc1ccc(C2c3c(-c4cc(C)ccc4O)n[nH]c3C(=O)N2Cc2cccnc2)cc1 (stereo unspecified) | 61%
CC(=O)c1ccc(NC(=O)COc2ccccc2-c2nc(C(C)C)no2)cc1 | 55% (active)
CC(=O)Nc1nc(SCc2ccccc2Cl)n[nH]1 | 91%
Cc1cc(F)ccc1Nc1nc2ccccc2n2nnnc12 | 111%
C=CCNC(=O)CSc1nc2cc(C)cc(C)c2cc1C#N | 58%

SMILES | survival
COc1ccc(-c2cn3nc(N4CCCC(C(=O)Nc5cccc(Cl)c5C)C4)sc3n2)cc1 (stereo unspecified) | 82%
CCCCN(C)CCNC(=O)c1c2c(nc3ccccc13)C(=O)N(C1CCCCC1)C2 | 102%
Cc1cc(C)n2nc(C(=O)N/N=C/c3ccncc3)nc2n1 | 76%
COc1ccc(-c2cn3c(n2)sc2cc(C(=O)NCCCN4CCCCC4)ccc23)cc1 | 69%
CCC(=O)N1CCc2cc(Br)cc(S(=O)(=O)CCC(=O)Nc3ccc(C)c(F)c3)c21 | 86%
O=S(=O)(c1ccccc1)N1CCC(O)(c2ccccc2)C2CCCCC21 (stereo unspecified) | 73%
Cc1cc(N2CCN(C)CC2)nc2ccc(NC(=O)Nc3ccc(Cl)cc3)cc12 | 72%
COc1ccc(CNC(=O)CCS(=O)(=O)c2cc3c4c(c2)CCN4C(=O)CC3)cc1OC | 66%
O=C(Nc1ccc(Cl)cc1)c1cc(S(=O)(=O)NC2CCCCCC2)ccc1F | 90%
CCN(CC)C(=O)CSc1nc2cc3c(cc2c(=O)n1CCCC(=O)NCc1ccc(OC)cc1)OCO3 | 71%
COc1ccc(C(=O)Nc2ccc(NC(=O)c3cccs3)cc2)cc1OC | 72%
Cc1ccc2c(=O)cc(C(=O)Nc3sc4c(c3C(=O)NCc3ccco3)CCCC4)oc2c1C | 80%
COc1cccc(NC(=O)Cn2nc(N3CCN(c4ccccc4)CC3)ccc2=O)c1 | 77%
CCC(Cn1nnc2ccccc2c1=O)NC(=O)Nc1cccc(C)c1C (stereo unspecified) | 55%
CCN(CC)S(=O)(=O)c1cc(-c2ccc(=O)n(C(C)C(=O)Nc3cccc(C#N)c3)n2)ccc1C (stereo unspecified) | 56%
COc1ccc2oc(=O)c(C(=O)N3CCN(c4ccc(C)cc4)CC3)cc2c1 | 91%
Cc1cccc(C(=O)Nc2ccc(N3CCC(CCN4CCOCC4)CC3)c(C(=O)O)c2)c1 | 66%
CCOC(=O)N1CCN(Cc2nc3cc(NC(=O)C(C)C)ccc3n2C(C)C)CC1 | 68%
CN(C(=O)CSc1nc2ccc(NC(=O)c3cccc(F)c3)cc2s1)c1ccccc1 | 69%
CCCCn1c(-c2ccc(S(=O)(=O)N3CCOCC3)cc2)csc1=Nc1ccccc1 | 48% (active)
Cc1ccc2nc3sc(C(=O)Nc4ccc(F)cc4)cc3cc2c1 | 37% (active)
COc1ccccc1NC(=O)C1=C(C)Nc2c(C(=O)Nc3cccc(C)c3)cnn2C1c1ccccc1Cl (stereo unspecified) | -5% (active)
COc1cccc(C(=O)NC(=S)NCc2ccco2)c1 | 93%
Cc1cc2c(cc1NC(=O)c1ccccc1Cl)n(C)c(=O)c(=O)n2C | 79%
CCN1CCN(c2cc(C)c3cc(NC(=O)c4ccc(OC)c(OC)c4)ccc3n2)CC1 | 44% (active)
CCOC(=O)C1CCN(C(=O)c2ccccc2N(C)S(C)(=O)=O)CC1 | 107%

SMILES | survival
Cc1cccc(NC(=O)C(=O)NCCc2sc(-c3ccccc3)nc2C)c1C | 79%
CC(=O)c1cccc(Nc2cc(C)nc3nc(Cc4ccccc4)nn23)c1 | 62%
Cc1cc(C)cc(N(C)S(=O)(=O)c2nnc(NC(=O)COc3ccc(C)c(C)c3)s2)c1 | 30% (active)
COc1ccc(Br)cc1C(=O)Nc1ccc(-c2nc3ncccc3o2)cc1C | 41%
Cc1nc2cc(C(F)(F)F)ccc2n1C1CCN(CC(=O)N2CCCC2)CC1 | 109%
COc1ccc(-c2ccc(NS(=O)(=O)c3ccc(F)c(C(F)(F)F)c3)cc2)nn1 | 117%
COc1ccc(N2CCN(S(=O)(=O)c3ccc(-c4ccno4)cc3OC)CC2)cc1 | 6% (active)
CCc1ccc(OCC(=O)NCc2nc(-c3cccc(C)c3)no2)c(Br)c1 | 94%
Cc1ccccc1NC(=O)Cn1c(SCC(=O)Nc2ccc(F)cc2)nc2ccccc21 | 95%
COC(=O)c1cc2sc(Cl)cc2n1Cc1c(C)cc(C)cc1C | 98%
COc1cc(OC)c(NC(=O)CCc2c(C)nc3ncnn3c2C)cc1Cl | 97%
Cc1ccc2nc(N3CCN(c4ccccc4)CC3)c3nnnn3c2c1 | 88%
COc1ccccc1C(=O)Nc1nc(-c2ccc(Br)cc2)ns1 | 86%
CCCCn1c(CCCNC(=O)c2cccc(C)c2)nc2ccccc21 | 55%
CN(Cc1ccccc1)S(=O)(=O)c1ccc(F)c(C(=O)Nc2ccccc2C(F)(F)F)c1 | -5% (active)
CCN(CC)C(=O)Cn1cc(SCC(=O)Nc2ccccc2F)c2ccccc21 | 103%
Fc1ccc(C(c2nnc(-c3ccccc3)o2)N2CCN(c3ccccc3)CC2)c(Cl)c1 (stereo unspecified) | 84%
COc1ccc(NC(=O)CCc2c(C)nc3cc(-c4cccc(F)c4)nn3c2C)cc1Cl | 129%
CCN(CCCNC(=O)CN1N=C(c2ccc(C)cc2)CCC1=O)c1ccccc1 | 0% (active)
COc1ccc(CNC(=O)C(=O)NCC(c2ccco2)S(=O)(=O)c2cccs2)cc1 (stereo unspecified) | 60%
CCOc1ccc(CNC(=O)CSc2c3c(nc4cc(Cl)ccc24)CCCC3)cc1 | 51%
COc1ccc(CNC(=O)c2cnc(N3CCCC3)nc2C)cc1 | 71%
Cc1cc(N2CCN(C)CC2)nc2ccc(NC(=O)Nc3ccccc3)cc12 | 65%
